Data: the supplement of paper PMC3545927
Some of the results follow. The hit rate among all sequences tested is not known here.

Target: furin, P09958
Test: furin cleavage Z-score vs untreated control; higher = more cleavage, active = 3.5 or more, inactive = 1 or less, 8 variable residues between constant flanks
In short: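 Cleavage by purified furin was measured on 8-mer peptides fused to a cDNA oligonucleotide and held on magnetic beads by their N-terminus. Reactions (0.01 ml, 1:10 enzyme:substrate) ran 7.5, 15 or 30 min in 50 mM HEPES pH 7.5 with CaCl2 and NaCl. Released DNA was adapter-tagged by PCR and sequenced, with read counts giving abundance. Log counts versus furin-free reactions were lowess-adjusted and scaled by median absolute deviation to give the cleavage Z-score.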

Sequence of furin, P09958 (P09958 whole entry): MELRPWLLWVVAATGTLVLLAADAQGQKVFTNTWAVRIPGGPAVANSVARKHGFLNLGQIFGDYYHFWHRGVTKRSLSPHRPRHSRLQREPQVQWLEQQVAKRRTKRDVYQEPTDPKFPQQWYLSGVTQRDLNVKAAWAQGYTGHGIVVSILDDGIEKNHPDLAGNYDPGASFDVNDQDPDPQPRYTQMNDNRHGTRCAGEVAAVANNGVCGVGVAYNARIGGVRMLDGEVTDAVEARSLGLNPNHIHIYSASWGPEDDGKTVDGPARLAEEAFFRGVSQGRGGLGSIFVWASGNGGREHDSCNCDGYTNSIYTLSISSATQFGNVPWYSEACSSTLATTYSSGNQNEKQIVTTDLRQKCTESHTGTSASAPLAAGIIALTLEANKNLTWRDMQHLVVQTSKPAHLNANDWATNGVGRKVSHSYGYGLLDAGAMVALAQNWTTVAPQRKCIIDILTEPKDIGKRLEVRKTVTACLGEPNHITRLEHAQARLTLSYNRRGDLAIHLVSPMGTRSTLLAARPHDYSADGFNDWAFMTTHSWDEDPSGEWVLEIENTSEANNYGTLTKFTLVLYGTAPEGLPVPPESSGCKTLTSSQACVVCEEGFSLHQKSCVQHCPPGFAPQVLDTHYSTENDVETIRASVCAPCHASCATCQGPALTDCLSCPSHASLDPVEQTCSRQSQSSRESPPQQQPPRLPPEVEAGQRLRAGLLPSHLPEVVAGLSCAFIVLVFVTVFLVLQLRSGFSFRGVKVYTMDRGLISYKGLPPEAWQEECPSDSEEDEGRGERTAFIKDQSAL

Row | Sequence | furin cleavage Z-score (7.5 min) | furin cleavage Z-score (15 min) | furin cleavage Z-score (30 min)
1 | CAMWPLLLLLAGNASASA [HC557] | 0.169 (inactive) | 0.292 (inactive) | -0.0686 (inactive)
2 | CAQVLPCSFTAGNASASA [HC497] | 1.05 | -1.13 (inactive) | 0.347 (inactive)
3 | CAVVCCSMHYAGNASASA [HC2075] | -0.613 (inactive) | 1.54 | 1.45
4 | CASSTSGITGAGNASASA [HC1338] | -0.675 (inactive) | -0.0853 (inactive) | -0.923 (inactive)
5 | CAELVTSTWVAGNASASA [HC2165] | 1.19 | -1.53 (inactive) | 0.617 (inactive)
6 | CALMHRKKRLAGNASASA [FS-351] | 8.68 (active) | 11 (active) | 9.08 (active)
7 | CALSDRKKRLAGNASASA [FS-1137] | 4.97 (active) | 5.99 (active) | 4.87 (active)
8 | CALPPIIQRLAGNASASA [HC1600] | -1.17 (inactive) | -0.382 (inactive) | -0.2 (inactive)
9 | CATPARKKRLAGNASASA [FS-729] | 7.39 (active) | 8.85 (active) | 8.77 (active)
10 | CAQYWRDKRLAGNASASA [FS-1154] | 0.77 (inactive) | 0.402 (inactive) | 0.0823 (inactive)
11 | CAGSLRKKRLAGNASASA [FS-1528] | 8.24 (active) | 9.41 (active) | 8.69 (active)
12 | CASVVTSTWVAGNASASA [HC2157] | 1.21 | -0.109 (inactive) | 0.831 (inactive)
13 | CAGEPGDPDLAGNASASA [HC1357] | -1.27 (inactive) | -0.0644 (inactive) | 0.75 (inactive)
14 | CAWVPCHRPSAGNASASA [HC2308] | -0.717 (inactive) | 2.59 | 0.688 (inactive)
15 | CAEVPCHRESAGNASASA [HC2392] | 0.318 (inactive) | 1.09 | 0.395 (inactive)
16 | CADFSLDPTFAGNASASA [HC892] | 0.169 (inactive) | -0.616 (inactive) | -1.12 (inactive)
17 | CATTGEIPFYAGNASASA [HC845] | -1.32 (inactive) | -1.97 (inactive) | 0.0887 (inactive)
18 | CAVQEDAASLAGNASASA [HC1535] | -1.62 (inactive) | -0.428 (inactive) | -0.272 (inactive)
19 | CALCSALYVGAGNASASA [HC296] | -0.409 (inactive) | -0.564 (inactive) | 0.88 (inactive)
20 | CAMFECSQHLAGNASASA [HC1687] | -0.00522 (inactive) | -0.149 (inactive) | -0.982 (inactive)
21 | CAVVCWSMSYAGNASASA [HC87] | -0.794 (inactive) | -0.454 (inactive) | -0.791 (inactive)
22 | CATPRRQKRLAGNASASA [FS-881] | 9.61 (active) | 11.3 (active) | 9.49 (active)

Row | Sequence | furin cleavage Z-score (7.5 min) | furin cleavage Z-score (15 min) | furin cleavage Z-score (30 min)
23 | CARSQRSWRLAGNASASA [FS-1162] | -0.897 (inactive) | -0.415 (inactive) | -1.15 (inactive)
24 | CAKHNRPRRDAGNASASA [FS-602] | 12.5 (active) | 11.7 (active) | 9.21 (active)
25 | CARSPRPRGDAGNASASA [FS-3090] | 0.374 (inactive) | -0.595 (inactive) | 0.318 (inactive)
26 | CAPLARAAWEAGNASASA [HC1566] | 0.967 (inactive) | 1.75 | 0.234 (inactive)
27 | CAGSRRWGRYAGNASASA [FS-167] | -0.565 (inactive) | 1.19 | 2.01
28 | CAPGPRPRRDAGNASASA [FS-472] | 14.1 (active) | 15 (active) | 10.8 (active)
29 | CAGSRRPRRDAGNASASA [FS-789] | 13.1 (active) | 13 (active) | 10.2 (active)
30 | CAPLARPRRDAGNASASA [FS-556] | 9.88 (active) | 7.62 (active) | 6.73 (active)
31 | CAPEPREQRDAGNASASA [FS-1045] | -0.201 (inactive) | -0.175 (inactive) | -0.45 (inactive)
32 | CAMMECSQHLAGNASASA [HC1686] | -0.328 (inactive) | 0.731 (inactive) | 0.7 (inactive)
33 | CAEVVTVTWVAGNASASA [HC143] | -0.0202 (inactive) | -1.22 (inactive) | 0.0435 (inactive)
34 | CASIEPLDLPAGNASASA [HC1597] | -0.888 (inactive) | 1.4 | -0.00883 (inactive)
35 | CARRYRGNDSAGNASASA [FS-3072] | -0.0765 (inactive) | -0.858 (inactive) | -0.417 (inactive)
36 | CARRWRSLRPAGNASASA [FS-1924] | -0.388 (inactive) | 2.12 | 2.35
37 | CARRERSIKSAGNASASA [FS-863] | 3.74 (active) | 6.21 (active) | 7 (active)
38 | CARRRRARSSAGNASASA [FS-3061] | 9.64 (active) | 8.93 (active) | 6.98 (active)
39 | CARRRRSRSSAGNASASA [FS-3263] | 8.31 (active) | 9.52 (active) | 8.33 (active)
40 | CAPRRRARSLAGNASASA [FS-2479] | 10.9 (active) | 12.2 (active) | 10.3 (active)
41 | CAAPQGSRSLAGNASASA [HC717] | -0.871 (inactive) | -1.2 (inactive) | 0.343 (inactive)
42 | CARNFRFLSSAGNASASA [FS-3004] | -0.151 (inactive) | -0.288 (inactive) | -1.62 (inactive)
43 | CATTPCEGSWAGNASASA [HC73] | 0.057 (inactive) | 0.658 (inactive) | 0.0884 (inactive)
